The source made the active and inactive calls. How the source made its calls: active means hit-call score of the fitted dose curve at least 0.9, where 1 is the maximum; inactive means score below 0.9.
read-out: CFLAR gene, CFLAR (gene 8837); assay: LTEA_HepaRG_CFLAR: Life Technologies and Expression Analysis (LTEA) Assay for CFLAR gene using HepaRG (AID 2283455); settings: mRNA level, 48 h; actives raise or lower the signal
Procedure: LTEA_HepaRG is a cell based, multiplexed-readout assay that uses HepaRG, a human liver cell line, with measurements taken at 48 hours after chemical dosing on a 96-well plate.LTEA_HepaRG_CFLAR is one of 102 assay component(s) measured in the LTEA HepaRG cell culture assay. It is a marker of Cell proliferation, survival, death.Data from the assay component LTEA_HepaRG_CFLAR was analyzed into 1 endpoint. This assay endpoint, LTEA_HepaRG_CFLAR, was analyzed with bidirectional fitting relative to DMSO as the negative control and baseline of activity. Using a type of inducible reporter, measures of mRNA induction for gain or loss-of-signal activity can be used to understand regulation of transcription factor activity. To generalize the intended target to other relatable targets, this assay endpoint is annotated to the cell cycle intended target family, where the subfamily is Cell proliferation, survival, death.
A total of 1060 chemcials from the ToxCast library were tested in eight-point concentration-response experiments. Cell culture and cytotoxicity assays were conducted at Thermo Fisher Scientific's Custom Services facility (Madison, WI). A single lot of human HepaRG cells (Thermo Fisher Scientific, Frederick, MD) was used for the cell culture experiments. 96-well format collagen type I coated plates of human HepaRG cells were prepared using established methods. Briefly, cryopreserved HepaRG cells were thawed, plated at a density of approximately 100,000 cells/well in HepaRG Thaw, Plate, and General Purpose media (HPRG770, Thermo Fisher Scientific), and incubated for 48 hours. 0.5% DMSO was selected as vehicle control to balance the requisite need of DMSO in HepaRG cultures to maintain differentiation (for example, baseline metabolism, proportions of hepatocytes vs. cholangiocytes), while enabling further hepatic receptor pathway activation (for example, PXR and CAR) in response to chemical exposure. 48 hours after plating, the culture medium was replaced with HepaRG Serum-Free Incudtion Media. Cells were exposed to each test chemical in duplicate and maintained in CO2 incubators for another 48 hours. Chemical plates were thawed to room temperature and 200x concentrations of treatment groups were prepared. 8-point conentration-reponse curves were made with the highest exposure at 100 uM, followed by half-log dilutions, all in 0.5% DMSO. Each test plate contained variouse controls, induction positive controls (1mM phenobarbital), cytotoxicity positive controls ([…] aflatoxin B1), vehicle controls (0.5% DMSO), and total lysis controls (0.5% DMSO). Cell morphology images were taken using an Essen IncuCyte FLR automated microscope, with six 96-well plates imaged in about 24 minutes. Images were captured and exported and JPEG files. Spent culture media was transfered to black-well plates for the LDH assay, and remaining media was sorted at -80 C for later use. Cells were treated with RLT buffer and frozen until shipped for gene expression analysis. Total RNA was isolated from the cell suspension in 75 uL of Buffer RLT (Qiagen, Germantown, MD 20874) by Quintiles/Expression Analysis (Durham, NC) using a custom isolation procedure. Total RNA from each plate well was transferred to a preamplification plate. Fluidigm's 96.96 Dynamic ArrayTM (Fluidigm, Amsterdam, the Netherlands) technology was used for gene expression analyses by quantitative reverse transcription polymerase chain reaction (qRT-PCR, performed by Quintiles/Expression Analysis, Durham, NC)89. Standard TaqManTM Assays (Applied Biosystems/ThermoFisher Scientific, Foster City, CA) were used to assess the expression of 93 genes selected based on their selectivity and sensitivity to important hepatic receptors known to be modulated by environmental chemicals; importance in human hepatocyte functionality; and hepatotoxicity. […]

Row | SMILES | outcome | AC50
1 | CC(N)=O | inactive | –
2 | CC(COCC(C)OC(=O)c1ccccc1)OC(=O)c1ccccc1 (stereo not given) | inactive | –
3 | C=CCc1ccc(OC)c(OC)c1 | inactive | –
4 | CCCCCCC(C=O)=Cc1ccccc1 | inactive | –
5 | CCCCC(CC)COC(=O)CCCCCCCC(=O)OCC(CC)CCCC (stereo not given) | inactive | –
6 | C/C=C/c1ccc(OC)cc1 | inactive | –
7 | CCc1cc(C2=C(C(=O)O)N(c3ccccc3C(F)(F)F)S(=O)(=O)c3ccccc32)cc2c1OCO2 | inactive | –
8 | CC(=O)O | inactive | –
9 | CC(C)c1cccc(C(C)C)c1 | inactive | –
10 | CCCCOC(=O)CCCCC(=O)OCCCC | inactive | –
11 | CN(C)C(=O)NC1(c2ccccc2)CCN(CC[C@@]2(c3ccc(F)c(F)c3)CN(C(=O)c3ccccc3)CCO2)CC1 | inactive | –
12 | O=C1NC(=O)C(c2ccccc2)(c2ccccc2)N1 | inactive | –
13 | Cc1cc(Cc2ccc(N)c(C)c2)ccc1N | inactive | –
14 | CSc1ccc(Oc2ccc(S(N)(=O)=O)cc2CN(C)C)cc1C | inactive | –
15 | NC=O | inactive | –
16 | Cc1occc(=O)c1O | inactive | –
17 | CCCCC(CC)COP(=O)(OCC(CC)CCCC)OCC(CC)CCCC (stereo not given) | inactive | –
18 | CC1(C)C(=O)NC(=O)N1CO | inactive | –
19 | N[C@@H](Cc1c[nH]c2ccccc12)C(=O)O | inactive | –
20 | COC(=O)CCCC(=O)OC | inactive | –

Row | SMILES | outcome | AC50
21 | O=C(O)CC(O)(CC(=O)O)C(=O)O | inactive | –
22 | CC(=O)CC(c1ccccc1)c1c(O)c2ccccc2oc1=O (stereo not given) | inactive | –
23 | NCCOCCOCCN | inactive | –
24 | O=C(Oc1ccccc1)c1cccc(C(=O)Oc2ccccc2)c1 | inactive | –
25 | CCCCCCC(CCCCCCCCCCC(=O)OCC(COC(C)=O)OC(C)=O)OC(C)=O (stereo not given) | inactive | –
26 | CC(=O)[C@@]1(O)CC[C@H]2[C@@H]3CCC4=CC(=O)CC[C@]4(C)[C@H]3CC[C@@]21C | inactive | –
27 | COc1ccc(C(=O)Nc2nc3ccccc3c(NCc3ccccc3)c2C#N)cc1 | inactive | –
28 | CCCC(=O)O | inactive | –
29 | CC(=O)O[C@]1(C(C)=O)CC[C@H]2[C@@H]3C=C(Cl)C4=CC(=O)[C@@H]5C[C@@H]5[C@]4(C)[C@H]3CC[C@@]21C | – | 50 µM (active)
30 | O=C(NS(=O)(=O)/C=C/c1cccs1)c1ccc(F)cc1Br | inactive | –
31 | CCCCC(CC)CO (stereo not given) | inactive | –
32 | CCCCCCCCCC[N+](C)(C)[O-] | inactive | –
33 | COc1ccc(OC(F)(F)F)cc1CN[C@H]1CCCN[C@H]1c1ccccc1 | – | 84.1 µM (active)
34 | O=[Si]=O | inactive | –
35 | CC(C)COC(=O)CCCCC(=O)OCC(C)C | inactive | –
36 | O=C1OC(c2ccc(O)cc2)(c2ccc(O)cc2)c2ccccc21 | – | 76.4 µM (active)
37 | Cc1cc(SC2=C(O)C[C@@](CCc3ccc(N)cc3)(C(C)C)OC2=O)c(C(C)(C)C)cc1CO | inactive | –
38 | Oc1ccc(O)cc1 | inactive | –
39 | CC(C)(C)c1ccccc1 | inactive | –
40 | CCc1nc(N)nc(N)c1-c1ccc(Cl)cc1 | inactive | –

From PubChem BioAssay (EPA / NIEHS)
